# High-throughput results as filed in PubChem.
# Shown are actives, neighbours in structure and some others; about 11% of the full set was active somewhere.
# FLuc inh: Photinus pyralis luciferase inhibition | P08659 | AID 1347043 | purified P. pyralis luciferase, luminescence, biochemical | Potency, µM (highest dose often 115 µM), actives largely listed as inhibitors | actives 2.5% (n = 76,000); further: nearly all actives have a fitted effect of over 65% in size
# Target sequence (P08659 whole entry, looked up): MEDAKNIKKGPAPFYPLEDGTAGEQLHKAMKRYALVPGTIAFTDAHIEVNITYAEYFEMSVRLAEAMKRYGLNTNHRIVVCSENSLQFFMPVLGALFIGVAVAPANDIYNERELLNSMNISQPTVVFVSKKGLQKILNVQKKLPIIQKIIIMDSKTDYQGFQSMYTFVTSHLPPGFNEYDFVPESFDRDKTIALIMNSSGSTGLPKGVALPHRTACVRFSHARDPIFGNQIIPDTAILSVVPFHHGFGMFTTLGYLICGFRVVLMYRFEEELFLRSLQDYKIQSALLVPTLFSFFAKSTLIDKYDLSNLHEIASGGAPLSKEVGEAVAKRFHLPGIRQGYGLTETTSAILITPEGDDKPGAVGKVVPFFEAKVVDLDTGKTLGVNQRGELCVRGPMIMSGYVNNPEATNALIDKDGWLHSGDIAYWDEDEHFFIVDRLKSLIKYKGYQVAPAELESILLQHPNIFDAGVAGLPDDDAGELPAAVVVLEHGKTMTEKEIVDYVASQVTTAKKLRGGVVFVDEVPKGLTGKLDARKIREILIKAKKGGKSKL
#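 FLuc 10nM, D-luciferin 10uM, ATP 10uM, Mg acetate 10mM, Tris acetate pH 7.5, Tween/BSA; cpd qHTS; enzyme added last; CCD luminescence.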
# HEK293 tox: HEK 293 cell cytotoxicity; Potency, µM (series often up to 115 µM), inactives show at the top dose activity change, negative = cytotoxicity, hits mostly inhibitors; HEK 293 viability, ATP luminescence (CellTiter-Glo), 48-72 h; AID 1345083; actives 6.6% (n = 94,000); further: nearly all actives have a fitted effect of over 60% in size
#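 HEK 293 cells at 250 cells/well were exposed to compounds by pintool transfer for 48 or 72 hr at 37 degree Celsius, 5% CO2. Viability was read as ATP-coupled luminescence with CellTiter-Glo after 10 min at room temperature.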
# NPR1 antag: human Npr1 receptor antagonism; P16066; Potency, µM (top dose mostly 46.3 µM), for the others: at the highest dose activity change, negative = inhibition, most hits filed as inhibitors; HEK293 hNpr1 GloSensor cGMP, ANP-stimulated luminescence; actives 1.6% (n = 76,000); calls by dose curve; further: nearly all actives have a fitted effect of over 60% in size
#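 Compound pre-incubated 30 min at room temperature on GloSensor-loaded HEK293 cells stably carrying hNpr1 and the pGS-40F cGMP biosensor. Stimulation uses hNppA at 0.1 nM final; luminescence is taken at baseline and 20 min post-agonist.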
# 3T3 cytotox: kills NIH 3T3 cells. NIH 3T3 viability, CellTiter-Glo ATP luminescence, 48-72 h. Potency, µM (titrated, usually from 96.7 µM), for inactives: at the top dose activity change, negative = cytotoxicity, usual class: inhibitors. actives 4.3% (n = 94,000); further: nearly all actives have a fitted effect of over 55% in size
#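 NIH 3T3 cells at 400 cells/well received 23 nL of compound by pintool and were incubated 48 or 72 h at 37 °C. Viability was read as ATP-coupled CellTiter-Glo luminescence.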
# Starred values were filed as active, the others as inactive; i = inactive; ? = inconclusive; nt = no result shown; ! = repeats disagree; [ ] = another dose, or the depositor's remark. Unless noted, the call rests on the fitted dose curve; in most records, active means well fitted curve in the direction sought with a large enough effect; inconclusive means small, poorly fitted or top-dose-only effect, or another doubt; inactive means no such curve, though single readings can be large; an effect the other way counts as inactive or inconclusive. On the % scale 0 is the no-effect control and ±100 the full control effect; potency means the concentration at half of the fitted maximal effect.
SMILES,FLuc inh,HEK293 tox,NPR1 antag,3T3 cytotox
COCCCn1c(=O)c(C(=O)NCc2cccs2)nc2cccnc21,nt,-7%,nt,-20%
Cn1ncc2c(C(=O)NC3CCC3)cc(-c3cccc(C(F)(F)F)c3)nc21,nt,3%,nt,-4%
O=C(NCc1ccc(F)cc1F)c1noc(-c2ccc(F)cc2)n1,i,-10%,-8%,-14%
O=C(c1ccc2c(c1)OCO2)N1CCCC2(C1)Nc1cccnc1NC2=NC1CCCC1 (centres undefined),i,-26%,-1%,-13%
O=C(NCCc1ccc(Cl)cc1)C1CCN(Cc2ccccc2-c2ccccc2F)CC1,nt,32µM*,nt,?
O=c1c2nc(-c3ccc(O)c(F)c3)ccc2ncn1Cc1ccccn1,i,-7%[172 µM],2%[70.6 µM],79µM*
COc1ccc(-c2ccccc2C(=O)NCC2CC2)nn1,nt,-2%[172 µM],nt,i
O=C1Nc2ccccc2CC12CCCN2Cc1ccc(C(F)(F)F)cc1 (centres undefined),nt,45µM*,nt,?
C=CCOC(=O)C1=C(C)N=C2SC=C(CC(=O)NCC(C)C)N2C1c1ccccc1Cl (centres undefined),i,?,?,-15%
CNC(=O)c1ccc2c(c1)NC(C)(CNc1ccccc1)CO2 (centres undefined),i,?,-4%[70.6 µM],-24%[138 µM]
CN1C(=O)CCC2(CNC(=O)c3ccccc3F)CCC=C12 (centres undefined),nt,i,nt,-8%
O=C(O)CCC(=O)N1Cc2ccccc2CC2(CCCCN2CC2CCOCC2)C1 (centres undefined),nt,-4%,nt,-2%
Cc1oc(C2CCN(C(=O)c3cc(CN4CCOCC4)on3)CC2)nc1C(=O)N1CCCC1,nt,-14%,nt,-20%
COc1ccc(CCNC(=O)C2CCc3nnc(-c4ccc(F)cc4)n32)cc1 (centres undefined),nt,1%,nt,-2%
CNC(=O)c1cc(C2CC2)nc2onc(C3CCN(C(=O)c4ccccc4F)CC3)c12,nt,?,nt,-32%
COc1cc(OC)cc(C(=O)N2CCC3(CC2)NC(=O)N(c2ccc(F)cc2)N3)c1,i,28µM*,-26%,25µM*
O=C1Nc2ccccc2CC12CCN2Cc1cccc2ccccc12 (centres undefined),i,?,-7%[70.6 µM],89µM*
COc1ccccc1-c1ccc2ncc(Nc3cccc(N[S+](C)(=O)[O-])c3)n2n1,i,63µM*,-20%[70.6 µM],?
COc1ccccc1-c1cccc(CN2CCCC(C(=O)NCCc3ccc(F)cc3)C2)c1 (centres undefined),nt,?,nt,32µM*
O=C(Cc1ccc(N(Cc2ccccc2)C(=O)c2ccco2)cc1)NCc1ccc(F)cc1,i,40µM*,-13%,?
COc1ccc(-c2ccnc3nc(Cc4ccc(F)cc4)nn23)c(F)c1,i,25µM*,-14%,?
COC[C@@H]1CN(C(=O)CC(C)C)C[C@H]1c1ccccn1,nt,3%,nt,-13%
Cc1nn(-c2ccccc2)c2c1C(C(C)C)N(C1CCN([S+](=O)([O-])c3c(C)noc3C)C1)C2=O (centres undefined),nt,?,nt,-23%
O=C1Nc2ccc(-c3ccsc3)cc2C(=O)N2C[C@@H](NS(=O)(=O)c3ccc(F)cc3)C[C@@H]12,i,-15%,4%,-23%
COc1ccc(F)cc1-c1ccc(CN2CCC(NC(=O)Nc3ccc(C)c(F)c3)C2)cc1 (centres undefined),nt,25µM*,nt,16µM*
SMILES,FLuc inh,HEK293 tox,NPR1 antag,3T3 cytotox
CCCNC(=O)N1CC(Oc2ccc(-c3nc(-c4ccccc4)no3)cc2)C1,?,-51%,0.4µM*,-41%
COc1ccccc1-c1ccnc(N[C@H]2CO[C@H]3[C@@H]2OC[C@@H]3NS(=O)(=O)c2ccc3ccccc3c2)n1,i,32µM*,?,?
Cn1ncc2c(C(=O)NCc3cccc(Cl)c3)cc(-c3ccc(Cl)cc3)nc21,nt,-13%,nt,-16%
CCc1cccc(NC(=O)Cn2c(=O)c(-c3noc(C)n3)c3n(c2=O)CCCCC3)c1,i,0%,0%,-6%
COc1ccc(CC(=O)Nc2ccc(=O)n3c2[C@@H]2C[C@@H](CN(S(=O)(=O)c4ccc(OC)cc4)C2)C3)cc1,i,-18%,-12%,?
CNC(=O)c1cc(C2CC2)nc2c1c(C1CCN(C(=O)c3ccccn3)C1)nn2C (centres undefined),nt,-21%,nt,-13%
Cc1cccc(C(=O)NC2CCN(c3cnn(C)c(=O)c3)CC2)c1,i,-11%,0%,4%
CC(C)Cn1c(CNC(=O)OC(C)(C)C)nc2cccnc21,i,?,5%[70.6 µM],45µM*!
c1cncc(COc2cc3c(cn2)NCCN(Cc2ccsc2)C3)c1,i,?,-10%[70.6 µM],-26%[138 µM]
Cc1ccc(-c2nc(C(=O)NCc3ccco3)no2)cc1,16µM*,11%,2%,-15%
Cc1cc2cc(-c3c(C)noc3C)nc(N3CCN(c4ccccn4)CC3)c2o1,i,13µM*,-9%[70.6 µM],28µM*
CC(C)NC(=O)C[C@@H]1CCNC[C@@H]1Cc1cc(CC2CCCCC2)on1,i,?,-1%[70.6 µM],100µM*
COCCNc1ncccc1-c1noc([C@@H]2CCCN2Cc2ccco2)n1,i,-15%[172 µM],1%[70.6 µM],-16%[138 µM]
CN(C)c1ccc(-c2noc([C@@H]3CCCN3Cc3ccc(CO)o3)n2)cn1,?,0%[172 µM],1%[70.6 µM],3%[174 µM]
Cc1nnc(-c2cc(-c3cccnc3)ccn2)n1C1CCCCC1,i,i,5%[70.6 µM],89µM*
CC(C)[C@@H]1C[C@@H]2C[C@@H](NC3CCCC3)C[C@]2(c2ccccc2)CO1,nt,-24%,nt,?
O=C(NCc1cccc(F)c1)C1CCN(C(=O)c2ncn3c2COC(c2ccc(F)cc2)C3)CC1 (centres undefined),32µM*,6%,2%,1%
c1ccc(-c2nnc3ccc(N4CCc5ccccc5C4)nn23)nc1,i,71µM*,4%[70.6 µM],?
CCN1CCCN(C(=O)CC2CCCCC2)CC12CCOCC2,nt,2%,nt,-13%
COc1ccc(-c2cc(N3CCCN(C(=O)c4ccc(OC)cc4OC)CC3)n[nH]2)cc1,i,40µM*,?,?
Cc1noc2c(N3CCN(Cc4ccccc4)CC3)cc(-c3cccnc3)nc12,i,63µM*,-17%[70.6 µM],?
CC(C)(C)OCC(O)CN1CCC(=O)N(CC2CC2)Cc2ccccc21 (centres undefined),nt,?,nt,-21%
COc1ccc2c(c1)CN(Cc1ccccc1)C(=O)CCN2CC(O)Cc1ccccc1 (centres undefined),nt,79µM*,nt,?
COc1cccc(-c2ccc(C(=O)NCCNC(=O)c3ccc(C)cc3)cc2)c1,nt,?,nt,-25%
CCc1cccc(NC(=O)Cn2c(Nc3cc(C)cc(C)c3)nc(C)cc2=O)c1,i,40µM*,-2%,-14%
COc1cccc(CN2CCC[C@@H](O)[C@H](NC(=O)c3ccc(OCc4ccccc4)cc3)C2)c1,i,?,-15%,35µM*
